Assay outcomes from PubChem BioAssay.
3CLpro inhibitor – SARS-CoV 3CLpro protease inhibition; P0C6X7; recombinant SARS-CoV 3CLpro, quenched FRET peptide cleavage; inhibition, % at 6 µM; actives 0.14% (n = 290,000); AID 1706; in the data active = inhibition above about 12%
FBA Mtb inh – inhibitors of M. tuberculosis fructose-bisphosphate aldolase; P9WQA3; purified M. tuberculosis FBA, fluorescence read-out; inhibition, % at 1 µM; actives 2.3% (n = 360,000); in the data active = inhibition above about 27%
Target sequence (P9WQA3 whole entry, looked up): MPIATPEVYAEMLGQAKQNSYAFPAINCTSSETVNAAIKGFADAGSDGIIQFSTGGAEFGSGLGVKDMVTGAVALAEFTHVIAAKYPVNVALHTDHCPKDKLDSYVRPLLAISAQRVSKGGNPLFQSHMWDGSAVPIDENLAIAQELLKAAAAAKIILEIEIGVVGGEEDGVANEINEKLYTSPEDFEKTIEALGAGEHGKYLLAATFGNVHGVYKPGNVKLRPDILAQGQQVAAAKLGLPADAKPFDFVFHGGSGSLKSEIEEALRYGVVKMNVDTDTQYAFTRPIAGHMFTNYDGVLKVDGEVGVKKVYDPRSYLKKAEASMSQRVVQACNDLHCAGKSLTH
BioA inh – BioA (M. tuberculosis) enzyme inhibition; purified M. tuberculosis BioA enzyme, plate reader; inhibition, % at 9.99 µM; actives 0.096% (n = 360,000); AID 602481; in the data active = inhibition above about 40%
FadD28 FP inh – inhibitors of Mycobacterium tuberculosis FadD28 bisubstrate binding; inhibition, % at 12.5 µM; FadD28 bisubstrate probe binding, fluorescence polarization; actives 0.22% (n = 360,000); AID 588549; in the data active = inhibition above about 8.5%, passing the limit was not always enough
GDH-TPI counter – GDH-TPI coupled enzyme inhibition counter-screen | inhibition, % at 4.8 µM | AID 588335 | GDH-TPI coupled enzyme counterscreen, NADH absorbance | actives 1.2% (n = 360,000); in the data active = inhibition above about 30%
Of the large screens only hits and unclear results are named; the others gave an inactive call. Rows were chosen to be rich in hits. Some 3.1% of all compounds tested hit in one or more screens of this group.

COc1cccc2c1C(=O)c1c(O)c3c(c(O)c1C2=O)CC(O)(C(C)=O)CC3OC1CC(O)C(O)C(C)O1 (configuration not stated)	FadD28 FP inh 66 (no result: 3CLpro inhibitor, BioA inh)
COc1ccc2c(c1)[nH]c1c(=O)n(/N=C/c3ccc(OC)c(CN4CCCC4)c3)cnc12	GDH-TPI counter 54
O=C(O)c1ccc(N/N=C/c2cccc(F)c2)cc1	GDH-TPI counter 37 (no result: BioA inh)
C[C@@H]1CCCCO[C@H](CN(C)C(=O)Cc2ccccc2)[C@H](C)CN([C@H](C)CO)C(=O)c2cc(NS(=O)(=O)c3ccccc3)ccc2O1	none (no result: 3CLpro inhibitor, FBA Mtb inh, FadD28 FP inh, GDH-TPI counter)
C[C@H]1CN([C@@H](C)CO)C(=O)c2ccccc2-c2ccccc2CO[C@H]1CN(C)S(=O)(=O)c1ccccc1	none (no result: 3CLpro inhibitor, FBA Mtb inh, FadD28 FP inh, GDH-TPI counter)
O=S1c2ccccc2-c2ccccc21	none (no result: 3CLpro inhibitor)
CCOc1cccc2cc(-c3csc(NC(=O)CCC(=O)NCCN4CCCCC4C)n3)c(=O)oc12 (configuration not stated)	GDH-TPI counter 34 (no result: BioA inh)
Cc1c(CC(=O)NCC(=O)O)c(=O)oc2cc3c(cc12)CCC(C)(C)O3	FBA Mtb inh active
COc1ccc(/C=N/Nc2nn3cnnc3c3ccccc23)cc1	GDH-TPI counter 35 (no result: BioA inh)
CC(=O)c1ccc(NC(=O)c2cnn3ccccc23)cc1	GDH-TPI counter 36
CO[C@H]1CN(C)C(=O)c2cc(NC(C)=O)ccc2OC[C@@H](C)N(CCc2ccccc2)C[C@@H]1C	none (no result: 3CLpro inhibitor, FBA Mtb inh, FadD28 FP inh, GDH-TPI counter)
NS(=O)(=O)c1ccc(NC=C2C(=O)OC3(CCCCC3)OC2=O)cc1	GDH-TPI counter 32
O=C(NCCO)c1ccc2[nH]c3c(c2c1)CCCC3	none
CCNc1nc(C)c2cc(Br)c(=O)n(CC)c2n1	FBA Mtb inh 156, GDH-TPI counter 40
O=C(N/N=C/c1c[nH]c2ccccc12)c1ccccc1Cl	none
O=C(Nc1nnc(SCc2ccc(F)cc2)s1)c1ccco1	GDH-TPI counter 41
C[C@@H]1CN([C@H](C)CO)S(=O)(=O)c2ccc(-c3ccncc3)cc2O[C@@H]1CN(C)C	none (no result: 3CLpro inhibitor, FBA Mtb inh, FadD28 FP inh, GDH-TPI counter)
C[C@@H]1CCCCO[C@H](CN(C)S(=O)(=O)c2ccc(F)cc2)[C@H](C)CN([C@H](C)CO)C(=O)c2cc(NC(=O)Nc3ccc(F)cc3)ccc2O1	none (no result: 3CLpro inhibitor, FBA Mtb inh, FadD28 FP inh, GDH-TPI counter)
COCCNc1cc(C)c(C#N)c2nc3ccccc3n12	FBA Mtb inh 193
COCCNC(=O)C1CCN(S(=O)(=O)c2c(C)noc2/C=C/c2cccs2)CC1	GDH-TPI counter 39 (no result: BioA inh)
CCCN(CCC)CCNC(=O)CCC(=O)Nc1ccc2nc(N3CCN(C)CC3)cc(C)c2c1	FBA Mtb inh active (no result: BioA inh)
CCCN1[C@@H]2c3ccc(/C=C/c4ccccc4)c(=O)n3C[C@@H]2[C@@H](CO)[C@@H]1C(=O)NCC	none (no result: 3CLpro inhibitor, FBA Mtb inh, FadD28 FP inh, GDH-TPI counter)
Cc1ccc(S(=O)(=O)NCC[C@@H]2CC[C@@H](NC(=O)c3ccccn3)[C@@H](CO)O2)cc1	none (no result: 3CLpro inhibitor, FBA Mtb inh, FadD28 FP inh, GDH-TPI counter)
CC(C)NC(=O)Nc1ccc2c(c1)C(=O)N([C@H](C)CO)C[C@@H](C)[C@@H](CN(C)CC1CCCCC1)OCCCC[C@H](C)O2	none (no result: 3CLpro inhibitor, FBA Mtb inh, FadD28 FP inh, GDH-TPI counter)
O=C(COC(=O)c1ccccc1)NCC1CCCO1 (configuration not stated)	none
CCC(C)N1CCN(C(=O)C2CCN(S(=O)(=O)c3c(C)noc3/C=C/c3ccco3)CC2)CC1 (configuration not stated)	GDH-TPI counter 38
Cc1n[nH]c(C)c1N1C(=O)c2cccc3cc(Br)cc(c23)C1=O	BioA inh 58
COc1cc(/C=N/NC(=O)c2ccccc2NS(=O)(=O)c2cccs2)ccc1O	GDH-TPI counter 36 (no result: 3CLpro inhibitor, BioA inh)
CC(C)(C)c1ccc(OCC(=O)Nc2ccc(-c3nc4cccnc4o3)cc2)cc1	none (no result: BioA inh)
C[C@H]1CCCCO[C@H](CN(C)C(=O)c2ccncc2)[C@@H](C)CN([C@@H](C)CO)C(=O)c2cc(NC(=O)Cc3ccccc3)ccc2O1	none (no result: 3CLpro inhibitor, FBA Mtb inh, FadD28 FP inh, GDH-TPI counter)
O=C(c1ccccn1)N(Cc1cc2ccccc2[nH]c1=O)C1CCCCC1	FBA Mtb inh active
Cc1noc(C)c1NC(=O)N[C@H]1CC[C@@H](CC(=O)N2CCCCC2)O[C@@H]1CO	none (no result: 3CLpro inhibitor, FBA Mtb inh, FadD28 FP inh, GDH-TPI counter)
COc1cc(/C=C/C(C)=NNc2ccccc2)ccc1O	GDH-TPI counter 32 (no result: 3CLpro inhibitor)
Cc1ccc2nc(Cl)c(-c3ccccc3)cc2c1	none (no result: 3CLpro inhibitor)
CC(C)C(=O)Nc1ccc(-c2nc3ncccc3o2)cc1	FBA Mtb inh active, GDH-TPI counter 41
COC(=O)[C@]1(CC(C)C)N[C@H](c2ccc(-c3ccc(OC)cc3)cc2)[C@@H]2C(=O)N(C)C(=O)[C@@H]21	FBA Mtb inh 132 (no result: 3CLpro inhibitor)
O=C(CN1C(=O)S/C(=C\c2ccccc2)C1=O)NC1CCS(=O)(=O)C1 (configuration not stated)	none
Nc1ccc(C(=O)N/N=C2\CCCc3c2[nH]c2ccccc32)cc1	GDH-TPI counter 62
Cc1ccc2nc(SCC(=O)c3ccc(O)cc3O)[nH]c2c1	GDH-TPI counter 51
COc1cccc(/C=C(/C#N)c2nc3ccccc3[nH]2)c1OC(C)C(=O)O (configuration not stated)	none (no result: BioA inh)
